# According to the supplement of paper PMC8728848:
# The entries come from a sample that favours the strongest signals as a whole.
# Columns and labels:
# Assay in all cases: glycan array binding signal (z-score within array); higher = stronger binding
# Conditions in all cases: glycan notation: IUPAC condensed, linker removed
# [1] = tested on: Fuc(a1-2)Gal(b1-4)[Fuc(a1-3)]GlcNAc(b1-2)Man(a1-3)[Fuc(a1-2)Gal(b1-4)[Fuc(a1-3)]GlcNAc(b1-2)Man(a1-6)]Man(b1-4)GlcNAc(b1-4)GlcNAc
# In short: (§1)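 Glycan array data were curated from 3228 arrays in the Consortium for Functional Glycomics database and kept only where the protein sequence was available. Glycan names were converted to IUPAC-condensed notation, and columns mapping to the same glycan were averaged. The binding signal is a within-array Z-score, averaged across arrays of the same protein sequence at different concentrations or buffers and across linkers. Negative Z-scores can be read as non-binding.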
# [2] = tested on: Fuc(a1-2)Gal(b1-4)[Fuc(a1-3)]GlcNAc(b1-3)GalNAc
# In short: as §1
# [3] = tested on: Fuc(a1-2)Gal(b1-4)GlcNAc(b1-3)[Fuc(a1-2)Gal(b1-4)GlcNAc(b1-6)]GalNAc
# In short: as §1
# [4] = tested on: Fuc(a1-2)Gal(b1-4)GlcNAc(b1-3)[Fuc(a1-3)[Gal(b1-4)]GlcNAc(b1-6)]Gal(b1-4)Glc
# In short: as §1
# [5] = tested on: Fuc(a1-2)Gal(b1-4)[Fuc(a1-3)]GlcNAc(b1-3)Gal(b1-4)[Fuc(a1-3)]GlcNAc(b1-3)Gal(b1-4)[Fuc(a1-3)]GlcNAc
# In short: as §1
# Fuc(a1-2)Gal(b1-4)GlcNAc = tested on: Fuc(a1-2)Gal(b1-4)GlcNAc
# In short: as §1
# [6] = tested on: Fuc(a1-2)Gal(b1-4)[Fuc(a1-3)]GlcNAc(b1-3)Gal(b1-4)[Fuc(a1-3)]GlcNAc
# In short: as §1
# [7] = tested on: Fuc(a1-2)Gal(b1-4)GlcNAc(b1-6)GalNAc
# In short: as §1
# [8] = tested on: Fuc(a1-2)Gal(b1-4)GlcNAc6S
# In short: as §1
# [9] = tested on: Fuc(a1-2)Gal(b1-4)[Fuc(a1-3)]GlcNAc
# In short: as §1
substance,measurement,setting,value
"SiiE (Salmonella typhimurium), A0A0H3NVH0",glycan array binding signal (z-score),[1],2.43
same,glycan array binding signal (z-score),[2],1.53
AgI/IIC123-GFP (Streptococcus mutans),glycan array binding signal (z-score),[3],-0.365
same,glycan array binding signal (z-score),[4],0.17
same,glycan array binding signal (z-score),[5],-0.094
"BambL (Burhholderia ambifaria), Q0B4G1",glycan array binding signal (z-score),Fuc(a1-2)Gal(b1-4)GlcNAc,3.81
same,glycan array binding signal (z-score),[6],3.28
"Wza (Escherichia coli), P0A930",glycan array binding signal (z-score),[7],0.01
Epa22,glycan array binding signal (z-score),Fuc(a1-2)Gal(b1-4)GlcNAc,0.238
"SpGH101 (Streptococcus pneumoniae), Q8DR60",glycan array binding signal (z-score),[8],-0.166
same,glycan array binding signal (z-score),[2],0.136
same,glycan array binding signal (z-score),[9],-0.183
LcI (Legionella pneumophila),glycan array binding signal (z-score),[4],-0.92
same,glycan array binding signal (z-score),[9],-0.561
